Reference: ChEMBL document CHEMBL2218924, “A broad activity screen in support of a chemogenomic map for kinase signalling research and drug discovery” (Biochem J, 2013)

How the values were obtained:
[1] = target: T1, Muscle, skeletal receptor tyrosine-protein kinase (Homo sapiens) (UniProt O15146); conditions: at 1 µM
T1 sequence (whole entry): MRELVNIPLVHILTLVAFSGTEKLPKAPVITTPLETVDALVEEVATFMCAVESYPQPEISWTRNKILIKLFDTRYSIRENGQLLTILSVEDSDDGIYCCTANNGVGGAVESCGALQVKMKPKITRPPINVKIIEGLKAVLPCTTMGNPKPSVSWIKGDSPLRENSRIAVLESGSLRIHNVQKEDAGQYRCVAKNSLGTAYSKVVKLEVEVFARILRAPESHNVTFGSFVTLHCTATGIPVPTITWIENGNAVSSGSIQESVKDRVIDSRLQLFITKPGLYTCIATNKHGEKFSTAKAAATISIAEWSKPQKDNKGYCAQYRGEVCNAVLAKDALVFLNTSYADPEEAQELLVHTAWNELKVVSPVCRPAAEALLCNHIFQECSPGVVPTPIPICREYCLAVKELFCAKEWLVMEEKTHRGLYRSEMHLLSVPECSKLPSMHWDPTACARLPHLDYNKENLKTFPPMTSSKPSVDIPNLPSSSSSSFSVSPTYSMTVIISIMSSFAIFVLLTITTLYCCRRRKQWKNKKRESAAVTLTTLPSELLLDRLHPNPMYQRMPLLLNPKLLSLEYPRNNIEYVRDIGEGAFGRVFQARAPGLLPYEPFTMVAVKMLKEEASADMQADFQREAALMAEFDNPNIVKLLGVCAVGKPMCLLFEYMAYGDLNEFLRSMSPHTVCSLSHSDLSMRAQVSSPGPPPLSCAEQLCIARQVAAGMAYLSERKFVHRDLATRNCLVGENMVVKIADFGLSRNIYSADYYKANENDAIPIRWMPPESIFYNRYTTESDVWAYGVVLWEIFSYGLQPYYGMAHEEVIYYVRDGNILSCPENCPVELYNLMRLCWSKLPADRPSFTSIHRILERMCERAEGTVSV

[2] = target: T1, Muscle, skeletal receptor tyrosine-protein kinase (Homo sapiens); conditions: at 10 µM
[3] = target: T2, Serine/threonine-protein kinase Nek11 (Homo sapiens) (UniProt Q8NG66); conditions: at 1 µM
T2 sequence (whole entry): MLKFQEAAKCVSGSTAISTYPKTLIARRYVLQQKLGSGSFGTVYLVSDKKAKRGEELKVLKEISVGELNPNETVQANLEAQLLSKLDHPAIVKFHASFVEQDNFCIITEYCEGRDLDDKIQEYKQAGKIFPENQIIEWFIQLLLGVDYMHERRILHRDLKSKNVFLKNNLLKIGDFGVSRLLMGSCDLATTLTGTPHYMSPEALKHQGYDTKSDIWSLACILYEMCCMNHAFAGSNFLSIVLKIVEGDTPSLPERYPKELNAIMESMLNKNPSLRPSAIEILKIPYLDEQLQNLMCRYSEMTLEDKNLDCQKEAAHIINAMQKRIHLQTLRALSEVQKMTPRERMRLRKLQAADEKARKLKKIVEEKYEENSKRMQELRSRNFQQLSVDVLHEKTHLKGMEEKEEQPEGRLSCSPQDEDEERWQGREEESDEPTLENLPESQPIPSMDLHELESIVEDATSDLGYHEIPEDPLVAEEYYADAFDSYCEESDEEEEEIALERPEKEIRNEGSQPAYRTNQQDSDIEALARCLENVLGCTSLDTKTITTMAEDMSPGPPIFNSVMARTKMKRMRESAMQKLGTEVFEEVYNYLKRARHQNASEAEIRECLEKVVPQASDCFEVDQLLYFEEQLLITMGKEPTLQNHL

[4] = target: T2, Serine/threonine-protein kinase Nek11 (Homo sapiens); conditions: at 10 µM
[5] = target: T3, Serine/threonine-protein kinase Nek2 (Homo sapiens) (UniProt P51955); conditions: at 1 µM
T3 sequence (whole entry): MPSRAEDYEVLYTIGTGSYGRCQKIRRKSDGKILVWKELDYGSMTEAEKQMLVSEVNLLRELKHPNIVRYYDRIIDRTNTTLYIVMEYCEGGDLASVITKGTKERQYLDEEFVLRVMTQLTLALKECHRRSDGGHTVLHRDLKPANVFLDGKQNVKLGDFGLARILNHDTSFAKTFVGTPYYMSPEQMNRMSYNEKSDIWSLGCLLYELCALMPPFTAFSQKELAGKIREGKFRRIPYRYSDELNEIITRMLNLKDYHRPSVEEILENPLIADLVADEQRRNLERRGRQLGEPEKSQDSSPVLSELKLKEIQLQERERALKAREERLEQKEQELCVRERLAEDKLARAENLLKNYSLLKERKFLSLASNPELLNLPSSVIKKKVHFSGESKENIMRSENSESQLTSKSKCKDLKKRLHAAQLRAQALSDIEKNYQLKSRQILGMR

[6] = target: T3, Serine/threonine-protein kinase Nek2 (Homo sapiens); conditions: at 10 µM
[7] = target: T4, Serine/threonine-protein kinase Nek3 (Homo sapiens) (UniProt P51956); conditions: at 1 µM
T4 sequence (whole entry): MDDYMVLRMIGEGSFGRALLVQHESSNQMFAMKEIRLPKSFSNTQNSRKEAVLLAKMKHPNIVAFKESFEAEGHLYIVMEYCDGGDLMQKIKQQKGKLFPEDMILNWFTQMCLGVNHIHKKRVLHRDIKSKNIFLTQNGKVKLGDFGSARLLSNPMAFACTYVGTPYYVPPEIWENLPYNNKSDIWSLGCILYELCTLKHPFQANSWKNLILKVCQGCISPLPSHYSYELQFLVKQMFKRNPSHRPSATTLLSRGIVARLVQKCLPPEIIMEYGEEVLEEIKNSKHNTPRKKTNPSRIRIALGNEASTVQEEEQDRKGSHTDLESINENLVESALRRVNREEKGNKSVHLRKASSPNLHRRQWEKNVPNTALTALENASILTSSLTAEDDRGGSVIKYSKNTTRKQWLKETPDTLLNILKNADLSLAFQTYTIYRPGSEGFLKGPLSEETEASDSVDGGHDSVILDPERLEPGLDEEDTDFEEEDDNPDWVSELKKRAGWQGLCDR

[8] = target: T4, Serine/threonine-protein kinase Nek3 (Homo sapiens); conditions: at 10 µM
[9] = target: Serine/threonine-protein kinase tousled-like 2 (Homo sapiens) (UniProt Q86UE8); conditions: at 1 µM
[10] = target: Serine/threonine-protein kinase tousled-like 2 (Homo sapiens) (UniProt Q86UE8); conditions: at 10 µM
[11] = target: T5, Testis-specific serine/threonine-protein kinase 1 (Homo sapiens) (UniProt Q9BXA7); conditions: at 1 µM
T5 sequence (whole entry): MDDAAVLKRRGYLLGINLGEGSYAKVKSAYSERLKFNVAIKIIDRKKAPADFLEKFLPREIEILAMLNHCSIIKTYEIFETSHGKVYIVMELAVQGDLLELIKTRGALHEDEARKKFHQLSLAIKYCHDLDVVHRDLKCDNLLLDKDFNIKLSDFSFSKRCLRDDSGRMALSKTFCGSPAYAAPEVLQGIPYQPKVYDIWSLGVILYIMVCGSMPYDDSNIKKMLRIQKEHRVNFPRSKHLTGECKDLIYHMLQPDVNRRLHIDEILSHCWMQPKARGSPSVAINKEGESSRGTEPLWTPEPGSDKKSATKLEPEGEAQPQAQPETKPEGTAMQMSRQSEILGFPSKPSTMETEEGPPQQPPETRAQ

[12] = target: T5, Testis-specific serine/threonine-protein kinase 1 (Homo sapiens); conditions: at 10 µM
[13] = target: T6, Testis-specific serine/threonine-protein kinase 2 (Homo sapiens) (UniProt Q96PF2); conditions: at 10 µM
T6 sequence (whole entry): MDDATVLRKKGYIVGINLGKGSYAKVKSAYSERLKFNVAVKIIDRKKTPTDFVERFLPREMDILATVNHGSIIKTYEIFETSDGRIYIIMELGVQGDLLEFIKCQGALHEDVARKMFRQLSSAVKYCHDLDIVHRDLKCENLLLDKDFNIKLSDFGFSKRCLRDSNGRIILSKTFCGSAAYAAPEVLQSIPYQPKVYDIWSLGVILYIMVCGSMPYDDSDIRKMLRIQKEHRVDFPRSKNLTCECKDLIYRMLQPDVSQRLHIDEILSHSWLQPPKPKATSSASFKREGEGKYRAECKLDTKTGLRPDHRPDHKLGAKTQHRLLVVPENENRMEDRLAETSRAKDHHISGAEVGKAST

[14] = target: T7, Tyrosine-protein kinase Tec (Homo sapiens) (UniProt P42680); conditions: at 1 µM
T7 sequence (whole entry): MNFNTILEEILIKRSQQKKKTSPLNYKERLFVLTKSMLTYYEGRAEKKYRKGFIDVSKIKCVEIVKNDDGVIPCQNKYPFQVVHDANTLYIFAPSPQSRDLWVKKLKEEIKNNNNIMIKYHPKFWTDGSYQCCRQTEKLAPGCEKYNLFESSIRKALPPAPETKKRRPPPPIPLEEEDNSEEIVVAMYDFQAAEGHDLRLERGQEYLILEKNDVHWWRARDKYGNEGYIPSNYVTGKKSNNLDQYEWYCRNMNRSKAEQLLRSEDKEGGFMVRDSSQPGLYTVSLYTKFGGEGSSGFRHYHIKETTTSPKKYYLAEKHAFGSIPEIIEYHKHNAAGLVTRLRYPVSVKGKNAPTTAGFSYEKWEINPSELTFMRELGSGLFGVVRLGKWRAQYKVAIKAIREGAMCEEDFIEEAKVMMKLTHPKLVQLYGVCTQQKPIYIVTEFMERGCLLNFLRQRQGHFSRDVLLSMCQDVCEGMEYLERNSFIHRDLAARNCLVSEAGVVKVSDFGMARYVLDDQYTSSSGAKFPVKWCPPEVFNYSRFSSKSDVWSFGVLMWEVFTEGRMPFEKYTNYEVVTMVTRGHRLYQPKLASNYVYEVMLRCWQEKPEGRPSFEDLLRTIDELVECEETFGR

[15] = target: T7, Tyrosine-protein kinase Tec (Homo sapiens); conditions: at 10 µM
[16] = target: Angiopoietin-1 receptor (Homo sapiens) (UniProt Q02763); conditions: at 1 µM
[17] = target: Angiopoietin-1 receptor (Homo sapiens) (UniProt Q02763); conditions: at 10 µM
[18] = target: High affinity nerve growth factor receptor (Homo sapiens) (UniProt P04629); conditions: at 1 µM
[19] = target: High affinity nerve growth factor receptor (Homo sapiens) (UniProt P04629); conditions: at 10 µM
[20] = target: BDNF/NT-3 growth factors receptor (Homo sapiens) (UniProt Q16620); conditions: at 1 µM
BDNF/NT-3 growth factors receptor (Homo sapiens), sequence (Q16620 32-822 limits assumed): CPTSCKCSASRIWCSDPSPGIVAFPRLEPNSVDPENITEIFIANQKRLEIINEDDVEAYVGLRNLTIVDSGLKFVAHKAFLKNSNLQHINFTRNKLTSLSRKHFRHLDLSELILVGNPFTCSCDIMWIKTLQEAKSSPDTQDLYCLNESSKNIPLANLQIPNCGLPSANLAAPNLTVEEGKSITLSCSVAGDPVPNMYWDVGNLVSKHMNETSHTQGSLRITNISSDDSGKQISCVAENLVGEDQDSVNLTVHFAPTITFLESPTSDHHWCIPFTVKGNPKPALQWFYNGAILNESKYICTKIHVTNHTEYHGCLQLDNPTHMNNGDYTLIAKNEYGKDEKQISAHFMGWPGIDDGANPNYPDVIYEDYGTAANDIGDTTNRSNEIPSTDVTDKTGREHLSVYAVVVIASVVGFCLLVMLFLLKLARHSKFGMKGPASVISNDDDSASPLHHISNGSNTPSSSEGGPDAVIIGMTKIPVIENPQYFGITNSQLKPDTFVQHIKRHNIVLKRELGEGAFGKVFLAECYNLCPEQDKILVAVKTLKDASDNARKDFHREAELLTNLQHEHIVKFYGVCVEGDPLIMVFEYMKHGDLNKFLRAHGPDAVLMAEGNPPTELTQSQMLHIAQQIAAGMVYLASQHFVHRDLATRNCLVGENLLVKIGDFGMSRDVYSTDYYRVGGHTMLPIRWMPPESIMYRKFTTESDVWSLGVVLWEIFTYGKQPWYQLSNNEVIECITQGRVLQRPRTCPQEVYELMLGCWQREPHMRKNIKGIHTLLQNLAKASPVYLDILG

Serine/threonine-protein kinase tousled-like 2 (Homo sapiens), sequence (Q86UE8 whole entry, looked up): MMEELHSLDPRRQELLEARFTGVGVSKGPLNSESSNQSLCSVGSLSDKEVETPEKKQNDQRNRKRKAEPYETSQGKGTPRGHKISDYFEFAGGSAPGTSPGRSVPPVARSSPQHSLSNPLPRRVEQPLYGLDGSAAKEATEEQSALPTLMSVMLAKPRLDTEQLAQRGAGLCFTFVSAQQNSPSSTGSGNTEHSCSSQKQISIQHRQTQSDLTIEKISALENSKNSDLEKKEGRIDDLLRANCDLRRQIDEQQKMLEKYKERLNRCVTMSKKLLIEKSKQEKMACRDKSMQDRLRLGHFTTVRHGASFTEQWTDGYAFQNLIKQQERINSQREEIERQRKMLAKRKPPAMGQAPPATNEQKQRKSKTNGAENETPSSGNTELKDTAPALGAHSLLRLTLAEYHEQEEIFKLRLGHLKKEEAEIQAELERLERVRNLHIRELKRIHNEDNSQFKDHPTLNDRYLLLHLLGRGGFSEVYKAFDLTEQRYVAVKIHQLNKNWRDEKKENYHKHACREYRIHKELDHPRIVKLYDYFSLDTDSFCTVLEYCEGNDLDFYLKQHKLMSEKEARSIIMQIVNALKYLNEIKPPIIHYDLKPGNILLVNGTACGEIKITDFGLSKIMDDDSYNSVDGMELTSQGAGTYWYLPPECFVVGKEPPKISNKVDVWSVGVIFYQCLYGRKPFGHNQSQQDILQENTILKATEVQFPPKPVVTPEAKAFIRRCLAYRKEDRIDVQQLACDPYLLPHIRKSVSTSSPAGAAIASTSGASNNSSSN
Angiopoietin-1 receptor (Homo sapiens), sequence (Q02763 whole entry): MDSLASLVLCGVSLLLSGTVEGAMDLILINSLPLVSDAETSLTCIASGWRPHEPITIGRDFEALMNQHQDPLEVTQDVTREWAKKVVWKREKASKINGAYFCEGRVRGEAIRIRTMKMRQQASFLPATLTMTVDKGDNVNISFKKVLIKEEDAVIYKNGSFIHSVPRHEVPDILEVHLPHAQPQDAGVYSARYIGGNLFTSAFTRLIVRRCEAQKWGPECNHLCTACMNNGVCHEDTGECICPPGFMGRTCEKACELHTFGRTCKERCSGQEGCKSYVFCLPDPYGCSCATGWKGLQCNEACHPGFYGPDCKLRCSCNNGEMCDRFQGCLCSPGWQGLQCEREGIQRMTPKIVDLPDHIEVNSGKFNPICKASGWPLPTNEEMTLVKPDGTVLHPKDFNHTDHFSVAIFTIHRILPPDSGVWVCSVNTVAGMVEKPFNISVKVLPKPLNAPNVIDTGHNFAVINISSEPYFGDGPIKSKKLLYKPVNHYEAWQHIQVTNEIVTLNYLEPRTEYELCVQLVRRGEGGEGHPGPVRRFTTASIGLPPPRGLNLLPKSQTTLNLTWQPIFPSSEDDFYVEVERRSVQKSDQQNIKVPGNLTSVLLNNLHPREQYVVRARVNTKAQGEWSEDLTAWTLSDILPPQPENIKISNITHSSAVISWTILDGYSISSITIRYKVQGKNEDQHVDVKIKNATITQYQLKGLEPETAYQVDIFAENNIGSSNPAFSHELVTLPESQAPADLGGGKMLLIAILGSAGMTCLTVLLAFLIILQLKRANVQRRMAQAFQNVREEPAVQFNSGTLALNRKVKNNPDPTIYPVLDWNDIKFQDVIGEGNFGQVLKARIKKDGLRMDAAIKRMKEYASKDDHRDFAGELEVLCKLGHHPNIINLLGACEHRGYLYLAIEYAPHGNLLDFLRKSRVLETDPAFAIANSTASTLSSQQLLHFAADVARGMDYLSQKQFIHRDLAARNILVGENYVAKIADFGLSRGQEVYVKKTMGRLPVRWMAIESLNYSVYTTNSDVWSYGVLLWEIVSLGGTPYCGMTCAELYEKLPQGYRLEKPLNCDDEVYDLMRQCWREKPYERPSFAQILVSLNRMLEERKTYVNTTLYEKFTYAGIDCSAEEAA
High affinity nerve growth factor receptor (Homo sapiens), sequence (P04629 33-796 limits assumed): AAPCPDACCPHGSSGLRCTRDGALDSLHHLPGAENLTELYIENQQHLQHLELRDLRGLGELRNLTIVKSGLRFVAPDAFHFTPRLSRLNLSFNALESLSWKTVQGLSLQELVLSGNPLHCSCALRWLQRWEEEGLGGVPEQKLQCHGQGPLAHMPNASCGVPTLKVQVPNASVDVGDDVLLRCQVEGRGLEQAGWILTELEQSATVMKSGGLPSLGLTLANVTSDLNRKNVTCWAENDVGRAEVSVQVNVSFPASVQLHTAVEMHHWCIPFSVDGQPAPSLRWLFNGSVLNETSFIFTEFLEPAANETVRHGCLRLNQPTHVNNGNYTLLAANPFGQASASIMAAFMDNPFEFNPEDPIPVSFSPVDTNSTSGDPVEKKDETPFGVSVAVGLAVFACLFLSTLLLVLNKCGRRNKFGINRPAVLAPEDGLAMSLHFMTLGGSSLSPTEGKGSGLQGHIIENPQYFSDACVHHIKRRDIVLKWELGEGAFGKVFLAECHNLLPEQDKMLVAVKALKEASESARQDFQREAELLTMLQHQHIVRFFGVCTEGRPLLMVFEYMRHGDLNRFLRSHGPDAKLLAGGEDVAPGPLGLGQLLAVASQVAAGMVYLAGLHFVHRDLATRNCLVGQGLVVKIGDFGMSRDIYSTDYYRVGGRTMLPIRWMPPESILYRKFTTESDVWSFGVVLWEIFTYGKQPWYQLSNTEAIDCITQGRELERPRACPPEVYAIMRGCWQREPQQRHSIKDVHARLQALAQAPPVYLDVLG

Structure (SMILES)	residual activity [1] [%]	residual activity [2] [%]	residual activity [3] [%]	residual activity [4] [%]	residual activity [5] [%]	residual activity [6] [%]	residual activity [7] [%]	residual activity [8] [%]	residual activity [9] [%]	residual activity [10] [%]	residual activity [11] [%]	residual activity [12] [%]	residual activity [13] [%]	residual activity [14] [%]	residual activity [15] [%]	residual activity [16] [%]	residual activity [17] [%]	residual activity [18] [%]	residual activity [19] [%]	residual activity [20] [%]
COc1ccc(S(=O)(=O)N(CCO)c2ccccc2CN(C)C/C=C/c2ccc(Cl)cc2)cc1	79	79	95	109	105	102	80	92	92	85	97	81	86	102	36	118	66	87	47	86
COc1cc2ncnc(Nc3ccc(NC(=O)c4ccccc4)cc3)c2cc1OC		98	96	103	105	95			109	86	109	92	96	97	82		65	73	20	54
COc1cc2ncnc(Nc3ccc(Oc4ccccc4)cc3)c2cc1OC	71	73	100	105	92	96	106	97	106	98	95	93	111	40	10			135	82	102
c1ccc2c(-c3ccncc3)c[nH]c2c1	88	82	89	67	78	88			103	85	94	89	95	103	85	77	88	91	55	134
O=C1Nc2ccc(Br)cc2/C1=C\c1cc2c([nH]1)CCCC2	61	50				101	102	97	107					105		110		19	20	48
O=c1cc(-c2cccc3c2Sc2ccccc2S3)oc(N2CCOCC2)c1	106	96	93	64	96	92	92	99	96	96	92	98	90	94	75	101	61	114	95	75
N#CC(C#N)=C(N)/C(C#N)=C/c1ccc(O)cc1		82	75	97	91	100			100	95	98	96		90	88	84	74	121	119	99
N#Cc1cnc2cnc(NCc3cccnc3)cc2c1Nc1ccc(F)c(Cl)c1	93	60	88	79			37	46	73	47	0	-1	14	90	65			101	88	3
